Targets with a hit are over-represented here; the source holds about 8,800 in all. About 0.5% of all pairs of compound and target were hits. Values without a mark were called inactive.
What follows are targets tested with CCCS(=O)(=O)Nc1ccc(F)c(C(=O)c2c[nH]c3ncc(-c4ccc(Cl)cc4)cc23)c1F [vemurafenib] (assay: log2 fold change, soluble protein after heating vs DMSO (PISA); higher = thermal stabilisation; K562 lysate, 10 uM; active = over 0.2 and 3.5 SD of the protein, either way, in both replicates (recomputed)).
How it was run: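 Following dounce homogenisation of K562 pellets in PBS pH 7.4 with 1 mM MgCl2, crude extract at 1 mg/mL protein was incubated for 30 min with 10 μM compound. Aliquots were then heated for 3 min over 48°C-58°C and pooled, NP-40 was added to 0.5% at 4°C, and soluble protein was recovered as the supernatant at 21,000xg for 90 min. Channel-sum-equalised TMTpro 16plex LC-MS/MS quantified this protein. Each value, from duplicates, is a log-two fold change in thermal stability relative to solvent controls.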

UniProt Q7Z3U7, sequence (Q7Z3U7 whole entry, looked up): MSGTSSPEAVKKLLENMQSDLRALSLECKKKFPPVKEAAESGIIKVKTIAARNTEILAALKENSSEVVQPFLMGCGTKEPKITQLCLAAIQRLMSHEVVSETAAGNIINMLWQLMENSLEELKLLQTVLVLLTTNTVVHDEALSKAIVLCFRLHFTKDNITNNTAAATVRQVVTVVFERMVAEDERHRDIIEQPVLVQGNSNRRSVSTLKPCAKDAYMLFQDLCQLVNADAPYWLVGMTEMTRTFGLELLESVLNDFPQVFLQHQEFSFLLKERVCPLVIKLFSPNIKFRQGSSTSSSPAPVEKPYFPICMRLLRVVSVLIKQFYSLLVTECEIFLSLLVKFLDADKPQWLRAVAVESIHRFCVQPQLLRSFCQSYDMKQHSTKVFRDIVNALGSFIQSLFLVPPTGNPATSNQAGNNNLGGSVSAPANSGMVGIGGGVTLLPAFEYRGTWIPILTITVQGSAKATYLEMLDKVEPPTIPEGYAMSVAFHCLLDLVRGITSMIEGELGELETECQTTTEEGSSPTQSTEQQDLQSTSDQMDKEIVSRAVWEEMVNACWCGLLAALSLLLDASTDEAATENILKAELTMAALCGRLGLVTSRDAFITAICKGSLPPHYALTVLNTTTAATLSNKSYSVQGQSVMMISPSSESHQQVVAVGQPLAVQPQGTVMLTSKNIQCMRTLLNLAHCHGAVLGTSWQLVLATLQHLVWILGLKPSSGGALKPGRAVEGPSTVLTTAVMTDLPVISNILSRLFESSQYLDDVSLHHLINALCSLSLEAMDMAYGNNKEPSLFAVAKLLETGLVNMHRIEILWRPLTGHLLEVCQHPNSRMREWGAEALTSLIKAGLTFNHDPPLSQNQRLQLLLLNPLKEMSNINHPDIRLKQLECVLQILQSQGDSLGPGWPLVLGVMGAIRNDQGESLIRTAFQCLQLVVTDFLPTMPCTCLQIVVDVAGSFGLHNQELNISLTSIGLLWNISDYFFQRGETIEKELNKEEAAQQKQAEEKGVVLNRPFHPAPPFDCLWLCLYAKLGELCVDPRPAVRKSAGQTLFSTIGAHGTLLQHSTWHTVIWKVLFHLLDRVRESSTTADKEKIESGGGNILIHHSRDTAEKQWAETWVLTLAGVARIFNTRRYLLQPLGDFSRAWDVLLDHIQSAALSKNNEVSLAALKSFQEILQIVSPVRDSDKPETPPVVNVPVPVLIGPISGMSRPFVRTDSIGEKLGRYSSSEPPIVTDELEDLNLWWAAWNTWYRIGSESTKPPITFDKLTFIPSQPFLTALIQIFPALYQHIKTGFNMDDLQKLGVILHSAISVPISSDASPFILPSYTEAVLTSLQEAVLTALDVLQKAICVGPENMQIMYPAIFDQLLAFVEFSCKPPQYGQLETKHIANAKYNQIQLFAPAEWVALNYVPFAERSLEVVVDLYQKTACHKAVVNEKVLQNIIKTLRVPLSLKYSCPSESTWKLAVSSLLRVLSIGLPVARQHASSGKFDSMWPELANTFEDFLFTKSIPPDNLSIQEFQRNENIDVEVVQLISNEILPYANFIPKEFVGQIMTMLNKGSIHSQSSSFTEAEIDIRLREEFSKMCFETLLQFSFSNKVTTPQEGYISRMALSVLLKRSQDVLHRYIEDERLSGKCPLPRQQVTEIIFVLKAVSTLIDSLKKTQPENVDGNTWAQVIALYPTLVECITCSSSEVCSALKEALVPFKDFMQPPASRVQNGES
UniProt Q8IW41, sequence (Q8IW41 whole entry, looked up): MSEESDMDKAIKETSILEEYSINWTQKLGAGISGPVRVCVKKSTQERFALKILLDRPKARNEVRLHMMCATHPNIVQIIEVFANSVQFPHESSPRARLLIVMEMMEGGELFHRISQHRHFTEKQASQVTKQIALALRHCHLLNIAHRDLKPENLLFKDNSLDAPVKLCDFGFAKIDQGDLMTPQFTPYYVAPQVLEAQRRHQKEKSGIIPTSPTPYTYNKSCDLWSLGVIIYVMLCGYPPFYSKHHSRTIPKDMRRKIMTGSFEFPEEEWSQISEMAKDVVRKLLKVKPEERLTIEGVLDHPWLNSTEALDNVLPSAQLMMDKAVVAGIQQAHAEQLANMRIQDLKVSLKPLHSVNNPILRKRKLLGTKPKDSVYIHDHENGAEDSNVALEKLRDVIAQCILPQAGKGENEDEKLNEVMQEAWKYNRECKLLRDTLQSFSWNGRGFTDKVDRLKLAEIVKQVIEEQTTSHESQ
UniProt Q9H9A6, sequence (Q9H9A6 whole entry, looked up): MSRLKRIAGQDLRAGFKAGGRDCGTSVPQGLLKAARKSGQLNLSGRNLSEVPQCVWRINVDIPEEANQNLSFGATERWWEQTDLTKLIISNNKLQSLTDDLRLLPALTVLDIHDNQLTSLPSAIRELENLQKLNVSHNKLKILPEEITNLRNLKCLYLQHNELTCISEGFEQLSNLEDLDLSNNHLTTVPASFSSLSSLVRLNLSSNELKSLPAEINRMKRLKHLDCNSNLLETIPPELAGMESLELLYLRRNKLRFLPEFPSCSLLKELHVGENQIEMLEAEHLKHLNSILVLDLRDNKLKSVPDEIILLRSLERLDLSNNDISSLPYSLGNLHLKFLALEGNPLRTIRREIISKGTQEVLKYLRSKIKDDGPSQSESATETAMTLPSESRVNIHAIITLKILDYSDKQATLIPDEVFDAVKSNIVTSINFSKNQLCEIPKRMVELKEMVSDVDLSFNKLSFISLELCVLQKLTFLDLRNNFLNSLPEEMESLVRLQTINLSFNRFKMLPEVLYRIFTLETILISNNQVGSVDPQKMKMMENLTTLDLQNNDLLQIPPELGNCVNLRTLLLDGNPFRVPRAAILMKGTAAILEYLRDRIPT
UniProt Q14739, sequence (Q14739 whole entry, looked up): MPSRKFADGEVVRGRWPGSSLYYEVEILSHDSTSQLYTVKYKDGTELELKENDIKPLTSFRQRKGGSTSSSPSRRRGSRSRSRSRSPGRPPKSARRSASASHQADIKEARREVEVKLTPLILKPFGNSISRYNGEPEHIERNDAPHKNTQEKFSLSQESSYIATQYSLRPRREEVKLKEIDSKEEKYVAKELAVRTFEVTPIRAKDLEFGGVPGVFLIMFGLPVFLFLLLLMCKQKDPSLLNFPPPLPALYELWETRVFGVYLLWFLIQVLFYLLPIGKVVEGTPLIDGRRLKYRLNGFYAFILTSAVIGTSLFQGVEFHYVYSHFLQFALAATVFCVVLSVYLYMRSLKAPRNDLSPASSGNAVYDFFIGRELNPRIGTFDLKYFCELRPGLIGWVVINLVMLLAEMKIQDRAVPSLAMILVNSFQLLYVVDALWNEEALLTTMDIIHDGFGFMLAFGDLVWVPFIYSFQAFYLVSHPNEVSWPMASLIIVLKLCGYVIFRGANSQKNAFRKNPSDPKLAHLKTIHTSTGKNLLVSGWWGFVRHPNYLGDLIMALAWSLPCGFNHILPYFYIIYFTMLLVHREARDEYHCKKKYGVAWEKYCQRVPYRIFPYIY
UniProt Q9NZB8, sequence (Q9NZB8 whole entry, looked up): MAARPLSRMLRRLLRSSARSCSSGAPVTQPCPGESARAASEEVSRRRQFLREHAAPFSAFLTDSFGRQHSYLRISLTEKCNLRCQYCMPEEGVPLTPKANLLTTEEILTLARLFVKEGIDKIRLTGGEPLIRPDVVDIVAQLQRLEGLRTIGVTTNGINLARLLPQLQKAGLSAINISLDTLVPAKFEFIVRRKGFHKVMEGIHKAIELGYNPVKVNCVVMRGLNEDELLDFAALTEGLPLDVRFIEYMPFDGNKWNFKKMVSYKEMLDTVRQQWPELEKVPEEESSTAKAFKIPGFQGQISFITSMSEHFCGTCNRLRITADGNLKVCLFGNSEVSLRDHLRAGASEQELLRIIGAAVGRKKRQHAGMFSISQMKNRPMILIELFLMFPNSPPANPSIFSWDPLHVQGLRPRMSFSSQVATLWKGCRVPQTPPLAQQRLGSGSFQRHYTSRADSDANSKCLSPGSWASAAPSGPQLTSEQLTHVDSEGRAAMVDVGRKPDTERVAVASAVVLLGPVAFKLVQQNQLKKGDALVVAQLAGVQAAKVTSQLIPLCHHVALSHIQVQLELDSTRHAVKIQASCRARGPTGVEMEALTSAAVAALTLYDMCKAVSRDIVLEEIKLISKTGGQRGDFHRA
UniProt Q9UFC0, sequence (Q9UFC0 whole entry, looked up): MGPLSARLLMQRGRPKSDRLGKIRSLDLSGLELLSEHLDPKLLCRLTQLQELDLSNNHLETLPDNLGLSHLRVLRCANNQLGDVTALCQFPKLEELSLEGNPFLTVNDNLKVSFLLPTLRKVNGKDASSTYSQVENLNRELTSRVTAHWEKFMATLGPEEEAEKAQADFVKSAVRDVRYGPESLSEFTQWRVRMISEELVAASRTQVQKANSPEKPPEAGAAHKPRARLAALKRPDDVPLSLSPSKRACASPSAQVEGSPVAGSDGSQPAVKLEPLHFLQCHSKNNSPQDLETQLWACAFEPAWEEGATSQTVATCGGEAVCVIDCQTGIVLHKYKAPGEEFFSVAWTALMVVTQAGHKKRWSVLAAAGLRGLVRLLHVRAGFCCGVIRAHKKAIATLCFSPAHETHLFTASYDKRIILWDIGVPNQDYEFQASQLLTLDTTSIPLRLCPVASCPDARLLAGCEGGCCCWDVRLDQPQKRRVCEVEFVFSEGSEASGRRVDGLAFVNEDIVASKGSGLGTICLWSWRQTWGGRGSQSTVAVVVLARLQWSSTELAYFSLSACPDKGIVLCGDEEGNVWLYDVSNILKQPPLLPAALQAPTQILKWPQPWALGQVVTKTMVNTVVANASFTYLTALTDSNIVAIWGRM
UniProt Q9NX58, sequence (Q9NX58 whole entry, looked up): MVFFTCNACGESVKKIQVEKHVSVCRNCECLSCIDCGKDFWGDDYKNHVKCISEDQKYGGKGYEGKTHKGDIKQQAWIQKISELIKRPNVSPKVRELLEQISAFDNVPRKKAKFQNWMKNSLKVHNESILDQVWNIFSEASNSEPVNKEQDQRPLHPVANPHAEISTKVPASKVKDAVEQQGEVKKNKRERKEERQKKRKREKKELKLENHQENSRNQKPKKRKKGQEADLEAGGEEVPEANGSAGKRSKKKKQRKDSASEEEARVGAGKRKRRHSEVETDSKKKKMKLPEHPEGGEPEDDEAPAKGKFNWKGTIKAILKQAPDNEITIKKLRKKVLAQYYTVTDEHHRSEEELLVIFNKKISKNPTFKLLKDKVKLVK

In order of rising log2 fold change:
1. MAP4K4 isoform 3 (UniProt O95819)  -0.185
2. MAPKAPK5 (UniProt Q8IW41)  -0.111
3. MAST4 (UniProt O15021)  -0.085
4. MBLAC2 (UniProt Q68D91)  -0.069
5. LPIN1 isoform 7 (UniProt Q14693)  -0.057
6. MICU1 isoform 3 (UniProt Q9BPX6)  -0.055
7. MICB, A0A140T979  -0.054
8. KLC4 isoform 3 (UniProt Q9NSK0)  -0.038
9. KNL1 (UniProt Q8NG31)  -0.031
10. MCMBP (UniProt Q9BTE3)  -0.029
11. LIG3 (UniProt P49916)  -0.029
12. MAPKAPK3 (UniProt Q16644)  -0.02
13. MAPK9 (UniProt P45984)  -0.016
14. MON2 isoform 5 (UniProt Q7Z3U7)  -0.015
15. KNSTRN (UniProt Q9Y448)  -0.012
16. LRCH3 (UniProt Q96II8)  -0.009
17. MAP1S (UniProt Q66K74)  -0.004
18. KLC1 isoform 6 (UniProt Q07866)  0.003
19. MRPL15 (UniProt Q9P015)  0.004
20. LRRC40 (UniProt Q9H9A6)  0.004
21. LRWD1 (UniProt Q9UFC0)  0.009
22. KIF2C (UniProt Q99661)  0.01
23. LYAR (UniProt Q9NX58)  0.011
24. LBR (UniProt Q14739)  0.012
25. MGST1 (UniProt P10620)  0.015
26. MACROD1 (UniProt Q9BQ69)  0.016
27. KLHL36 (UniProt Q8N4N3)  0.024
28. MLST8 (UniProt Q9BVC4)  0.025
29. MRPL10 isoform 2 (UniProt Q7Z7H8)  0.027
30. MED17 (UniProt Q9NVC6)  0.028
31. KIF21A isoform 5 (UniProt Q7Z4S6)  0.03
32. LRPPRC (UniProt P42704)  0.032
33. MED10 (UniProt Q9BTT4)  0.037
34. MAP2K1 (UniProt Q02750)  0.056
35. MOCS1 isoform 8 (UniProt Q9NZB8)  0.063
36. MMS19 isoform 8 (UniProt Q96T76)  0.064
37. MAPK14 (UniProt Q16539)  0.175
38. MAP2K5 (UniProt Q13163)  0.207

For MAP2K4 isoform 2 (UniProt P45985), the log2 fold change was 0.601 (active).

From the supplement of paper PMC10849652
